Laboratory results published in ChEMBL document CHEMBL2218924, “A broad activity screen in support of a chemogenomic map for kinase signalling research and drug discovery” (Biochem J, 2013).

Legend:
[1] = molecular target: Tyrosine-protein kinase SYK (Homo sapiens) (UniProt P43405); conditions: at 10 µM
[2] = molecular target: T1, Mitogen-activated protein kinase kinase kinase 7 (Homo sapiens) (UniProt O43318); conditions: at 1 µM
T1 sequence (whole entry): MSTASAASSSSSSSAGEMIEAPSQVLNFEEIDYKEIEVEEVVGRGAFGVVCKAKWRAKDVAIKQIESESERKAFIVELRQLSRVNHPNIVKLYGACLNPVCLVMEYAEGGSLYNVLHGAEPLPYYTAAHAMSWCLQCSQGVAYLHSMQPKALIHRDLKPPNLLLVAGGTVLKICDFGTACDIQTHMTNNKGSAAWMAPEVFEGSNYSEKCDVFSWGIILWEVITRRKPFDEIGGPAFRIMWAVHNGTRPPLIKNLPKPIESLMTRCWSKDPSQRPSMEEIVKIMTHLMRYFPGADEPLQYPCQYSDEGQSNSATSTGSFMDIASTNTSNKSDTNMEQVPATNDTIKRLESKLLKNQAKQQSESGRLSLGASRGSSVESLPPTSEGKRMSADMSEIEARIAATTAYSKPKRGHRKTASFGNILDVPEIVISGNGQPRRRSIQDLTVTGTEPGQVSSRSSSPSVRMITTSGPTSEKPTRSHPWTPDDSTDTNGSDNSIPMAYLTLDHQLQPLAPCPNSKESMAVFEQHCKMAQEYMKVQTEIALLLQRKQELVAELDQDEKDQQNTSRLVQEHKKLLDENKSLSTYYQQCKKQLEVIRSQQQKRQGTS

[3] = molecular target: T1, Mitogen-activated protein kinase kinase kinase 7 (Homo sapiens); conditions: at 10 µM
[4] = molecular target: T2, Serine/threonine-protein kinase TAO2 (Homo sapiens) (UniProt Q9UL54); conditions: at 1 µM
T2 sequence (whole entry): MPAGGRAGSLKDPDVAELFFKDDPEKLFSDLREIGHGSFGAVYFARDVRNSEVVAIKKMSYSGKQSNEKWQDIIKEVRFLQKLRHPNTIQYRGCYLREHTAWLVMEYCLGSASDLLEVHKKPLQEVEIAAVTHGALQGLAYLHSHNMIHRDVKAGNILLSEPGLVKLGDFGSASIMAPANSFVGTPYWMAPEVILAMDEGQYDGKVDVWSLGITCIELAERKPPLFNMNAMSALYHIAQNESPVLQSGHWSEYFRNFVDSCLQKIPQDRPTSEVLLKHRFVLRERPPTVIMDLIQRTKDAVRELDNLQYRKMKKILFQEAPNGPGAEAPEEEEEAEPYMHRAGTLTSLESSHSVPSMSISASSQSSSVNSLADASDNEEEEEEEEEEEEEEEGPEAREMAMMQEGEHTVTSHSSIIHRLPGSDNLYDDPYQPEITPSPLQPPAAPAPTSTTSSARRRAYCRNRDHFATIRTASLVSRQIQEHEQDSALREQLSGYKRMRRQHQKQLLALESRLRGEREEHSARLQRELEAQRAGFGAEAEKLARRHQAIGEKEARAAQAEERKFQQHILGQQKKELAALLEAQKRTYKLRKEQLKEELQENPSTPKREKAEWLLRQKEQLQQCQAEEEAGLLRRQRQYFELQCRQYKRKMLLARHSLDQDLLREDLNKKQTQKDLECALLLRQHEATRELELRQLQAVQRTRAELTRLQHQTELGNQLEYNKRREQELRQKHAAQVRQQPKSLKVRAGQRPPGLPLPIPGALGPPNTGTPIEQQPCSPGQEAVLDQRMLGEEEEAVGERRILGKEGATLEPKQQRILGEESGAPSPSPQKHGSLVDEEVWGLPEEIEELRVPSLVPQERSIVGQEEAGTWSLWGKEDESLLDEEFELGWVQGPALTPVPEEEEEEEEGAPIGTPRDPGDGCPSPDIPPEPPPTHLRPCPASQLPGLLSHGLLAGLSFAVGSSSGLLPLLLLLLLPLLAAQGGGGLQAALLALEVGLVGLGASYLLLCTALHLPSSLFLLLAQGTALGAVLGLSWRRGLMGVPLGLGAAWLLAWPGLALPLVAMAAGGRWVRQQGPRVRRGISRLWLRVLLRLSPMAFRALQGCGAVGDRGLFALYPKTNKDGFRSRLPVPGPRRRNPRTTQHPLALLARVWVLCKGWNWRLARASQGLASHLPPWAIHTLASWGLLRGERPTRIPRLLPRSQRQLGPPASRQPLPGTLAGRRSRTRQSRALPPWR

[5] = molecular target: T2, Serine/threonine-protein kinase TAO2 (Homo sapiens); conditions: at 10 µM
[6] = molecular target: T3, Serine/threonine-protein kinase TAO3 (Homo sapiens) (UniProt Q9H2K8); conditions: at 1 µM
T3 sequence (whole entry): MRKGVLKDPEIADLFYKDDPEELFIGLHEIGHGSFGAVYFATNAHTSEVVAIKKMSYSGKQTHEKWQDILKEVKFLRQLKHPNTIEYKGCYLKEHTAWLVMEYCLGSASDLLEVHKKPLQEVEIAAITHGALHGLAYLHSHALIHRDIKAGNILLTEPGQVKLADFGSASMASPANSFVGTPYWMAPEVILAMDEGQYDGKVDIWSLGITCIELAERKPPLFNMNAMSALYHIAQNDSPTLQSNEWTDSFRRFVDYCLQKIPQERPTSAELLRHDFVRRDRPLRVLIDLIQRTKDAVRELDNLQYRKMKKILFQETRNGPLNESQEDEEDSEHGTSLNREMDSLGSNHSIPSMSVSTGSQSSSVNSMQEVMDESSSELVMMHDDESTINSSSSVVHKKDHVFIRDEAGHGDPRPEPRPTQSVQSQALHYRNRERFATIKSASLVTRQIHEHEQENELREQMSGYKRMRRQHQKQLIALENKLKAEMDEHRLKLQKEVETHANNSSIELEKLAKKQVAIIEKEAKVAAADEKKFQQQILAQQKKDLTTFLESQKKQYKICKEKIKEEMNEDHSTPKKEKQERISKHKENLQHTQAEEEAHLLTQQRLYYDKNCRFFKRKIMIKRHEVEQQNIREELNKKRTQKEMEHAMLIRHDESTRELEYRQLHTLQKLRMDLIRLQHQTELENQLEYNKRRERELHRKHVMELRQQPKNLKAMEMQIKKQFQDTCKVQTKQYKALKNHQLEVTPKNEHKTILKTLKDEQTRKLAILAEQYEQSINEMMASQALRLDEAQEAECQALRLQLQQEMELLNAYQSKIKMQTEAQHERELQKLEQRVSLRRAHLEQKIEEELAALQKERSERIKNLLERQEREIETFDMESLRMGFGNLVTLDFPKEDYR

[7] = molecular target: T3, Serine/threonine-protein kinase TAO3 (Homo sapiens); conditions: at 10 µM
[8] = molecular target: T4, Serine/threonine-protein kinase TBK1 (Homo sapiens) (UniProt Q9UHD2); conditions: at 1 µM
T4 sequence (whole entry): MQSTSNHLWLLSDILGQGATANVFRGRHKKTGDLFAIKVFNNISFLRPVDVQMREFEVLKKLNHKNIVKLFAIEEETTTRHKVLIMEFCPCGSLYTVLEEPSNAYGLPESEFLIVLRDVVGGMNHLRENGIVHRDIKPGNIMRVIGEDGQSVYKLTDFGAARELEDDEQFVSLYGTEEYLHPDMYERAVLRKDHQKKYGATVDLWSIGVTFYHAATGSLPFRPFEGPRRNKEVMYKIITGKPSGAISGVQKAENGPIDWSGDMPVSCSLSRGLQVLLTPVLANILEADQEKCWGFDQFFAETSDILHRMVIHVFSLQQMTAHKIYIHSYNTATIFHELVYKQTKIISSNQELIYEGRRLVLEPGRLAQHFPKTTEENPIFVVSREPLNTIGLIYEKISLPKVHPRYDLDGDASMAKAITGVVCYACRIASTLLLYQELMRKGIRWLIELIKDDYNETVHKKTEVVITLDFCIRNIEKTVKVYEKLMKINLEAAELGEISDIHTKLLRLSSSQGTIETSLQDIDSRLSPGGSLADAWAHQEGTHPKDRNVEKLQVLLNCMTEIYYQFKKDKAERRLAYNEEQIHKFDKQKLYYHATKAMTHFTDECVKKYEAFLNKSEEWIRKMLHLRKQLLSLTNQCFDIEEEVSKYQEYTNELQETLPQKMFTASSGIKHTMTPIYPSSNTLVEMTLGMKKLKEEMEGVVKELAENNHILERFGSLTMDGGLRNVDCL

[9] = molecular target: T4, Serine/threonine-protein kinase TBK1 (Homo sapiens); conditions: at 10 µM
[10] = molecular target: T5, TGF-beta receptor type-1 (Homo sapiens) (UniProt P36897); conditions: at 1 µM
T5 sequence (whole entry): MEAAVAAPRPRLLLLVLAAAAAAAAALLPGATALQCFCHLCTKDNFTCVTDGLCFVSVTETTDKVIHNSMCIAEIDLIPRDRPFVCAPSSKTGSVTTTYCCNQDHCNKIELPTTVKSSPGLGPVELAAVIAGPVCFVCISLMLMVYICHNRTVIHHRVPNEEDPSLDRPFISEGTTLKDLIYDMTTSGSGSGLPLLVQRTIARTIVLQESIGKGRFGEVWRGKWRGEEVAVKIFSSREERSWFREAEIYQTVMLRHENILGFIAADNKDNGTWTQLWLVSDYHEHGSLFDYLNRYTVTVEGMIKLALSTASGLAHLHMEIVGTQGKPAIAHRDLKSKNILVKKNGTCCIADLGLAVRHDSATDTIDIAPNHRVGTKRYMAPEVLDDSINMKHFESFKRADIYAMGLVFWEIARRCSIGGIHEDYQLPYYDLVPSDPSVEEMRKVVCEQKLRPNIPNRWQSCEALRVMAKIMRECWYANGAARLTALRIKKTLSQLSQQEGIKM

[11] = molecular target: Insulin-like growth factor 1 receptor (Homo sapiens) (UniProt P08069); conditions: at 1 µM
Sequence of Insulin-like growth factor 1 receptor (Homo sapiens) (P08069 31-736 limits assumed): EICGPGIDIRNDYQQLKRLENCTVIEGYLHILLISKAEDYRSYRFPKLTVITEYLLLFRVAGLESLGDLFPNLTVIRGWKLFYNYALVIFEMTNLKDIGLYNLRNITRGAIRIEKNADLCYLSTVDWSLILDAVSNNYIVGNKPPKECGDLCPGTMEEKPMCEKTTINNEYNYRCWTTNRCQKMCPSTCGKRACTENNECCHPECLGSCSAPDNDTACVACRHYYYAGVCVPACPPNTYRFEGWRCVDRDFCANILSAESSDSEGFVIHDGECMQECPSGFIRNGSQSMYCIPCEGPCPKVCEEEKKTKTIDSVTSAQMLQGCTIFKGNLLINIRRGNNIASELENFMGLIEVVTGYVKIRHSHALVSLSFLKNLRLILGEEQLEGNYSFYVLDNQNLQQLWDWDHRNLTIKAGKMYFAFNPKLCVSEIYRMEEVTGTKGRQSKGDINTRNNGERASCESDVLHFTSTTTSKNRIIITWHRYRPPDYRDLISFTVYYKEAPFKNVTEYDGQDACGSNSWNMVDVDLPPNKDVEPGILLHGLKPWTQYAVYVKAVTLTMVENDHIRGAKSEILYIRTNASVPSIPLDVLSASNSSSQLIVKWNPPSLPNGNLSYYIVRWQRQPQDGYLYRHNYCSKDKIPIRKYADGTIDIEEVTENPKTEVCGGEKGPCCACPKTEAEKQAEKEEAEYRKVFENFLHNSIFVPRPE
Sequence of Insulin-like growth factor 1 receptor (Homo sapiens) (P08069 741-1367 limits assumed): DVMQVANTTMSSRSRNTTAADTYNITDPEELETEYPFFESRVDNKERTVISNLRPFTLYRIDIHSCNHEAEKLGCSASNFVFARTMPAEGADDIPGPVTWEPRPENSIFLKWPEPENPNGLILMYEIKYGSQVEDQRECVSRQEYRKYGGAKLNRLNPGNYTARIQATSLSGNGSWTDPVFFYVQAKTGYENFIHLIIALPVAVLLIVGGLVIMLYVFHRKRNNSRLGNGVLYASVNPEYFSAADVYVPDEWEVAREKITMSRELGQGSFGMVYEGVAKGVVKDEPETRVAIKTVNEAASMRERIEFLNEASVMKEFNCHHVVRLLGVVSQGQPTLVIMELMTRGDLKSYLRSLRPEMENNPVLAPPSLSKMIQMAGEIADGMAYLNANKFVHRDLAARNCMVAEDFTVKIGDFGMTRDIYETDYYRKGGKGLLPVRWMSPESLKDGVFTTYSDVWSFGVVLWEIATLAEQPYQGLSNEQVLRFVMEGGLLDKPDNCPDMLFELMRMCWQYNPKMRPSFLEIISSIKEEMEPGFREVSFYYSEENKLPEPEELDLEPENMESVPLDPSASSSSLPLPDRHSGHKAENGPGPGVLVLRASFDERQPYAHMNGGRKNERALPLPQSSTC

[12] = molecular target: Insulin-like growth factor 1 receptor (Homo sapiens) (UniProt P08069); conditions: at 10 µM
[13] = molecular target: T6, Inhibitor of nuclear factor kappa-B kinase subunit alpha (Homo sapiens) (UniProt O15111); conditions: at 1 µM
T6 sequence (whole entry): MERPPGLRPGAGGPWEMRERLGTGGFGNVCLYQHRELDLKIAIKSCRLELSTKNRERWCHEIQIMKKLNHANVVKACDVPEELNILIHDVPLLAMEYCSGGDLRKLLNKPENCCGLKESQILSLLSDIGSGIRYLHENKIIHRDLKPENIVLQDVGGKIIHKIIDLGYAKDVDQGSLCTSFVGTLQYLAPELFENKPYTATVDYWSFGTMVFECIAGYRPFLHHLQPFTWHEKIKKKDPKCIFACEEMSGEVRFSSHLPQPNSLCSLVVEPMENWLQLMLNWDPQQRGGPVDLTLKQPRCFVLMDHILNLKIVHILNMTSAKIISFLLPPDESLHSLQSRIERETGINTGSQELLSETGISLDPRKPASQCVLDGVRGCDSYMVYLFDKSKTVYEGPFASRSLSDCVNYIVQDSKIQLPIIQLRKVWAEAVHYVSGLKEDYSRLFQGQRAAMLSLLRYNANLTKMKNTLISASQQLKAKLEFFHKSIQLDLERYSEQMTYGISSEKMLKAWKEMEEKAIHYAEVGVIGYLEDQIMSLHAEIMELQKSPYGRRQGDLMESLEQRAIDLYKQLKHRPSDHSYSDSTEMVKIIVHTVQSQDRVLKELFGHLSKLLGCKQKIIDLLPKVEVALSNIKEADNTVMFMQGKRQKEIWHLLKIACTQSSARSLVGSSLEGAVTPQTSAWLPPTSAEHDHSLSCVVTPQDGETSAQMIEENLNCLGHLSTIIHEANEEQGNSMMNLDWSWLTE

[14] = molecular target: T6, Inhibitor of nuclear factor kappa-B kinase subunit alpha (Homo sapiens); conditions: at 10 µM
[15] = molecular target: T7, Inhibitor of nuclear factor kappa-B kinase subunit beta (Homo sapiens) (UniProt O14920); conditions: at 1 µM
T7 sequence (whole entry): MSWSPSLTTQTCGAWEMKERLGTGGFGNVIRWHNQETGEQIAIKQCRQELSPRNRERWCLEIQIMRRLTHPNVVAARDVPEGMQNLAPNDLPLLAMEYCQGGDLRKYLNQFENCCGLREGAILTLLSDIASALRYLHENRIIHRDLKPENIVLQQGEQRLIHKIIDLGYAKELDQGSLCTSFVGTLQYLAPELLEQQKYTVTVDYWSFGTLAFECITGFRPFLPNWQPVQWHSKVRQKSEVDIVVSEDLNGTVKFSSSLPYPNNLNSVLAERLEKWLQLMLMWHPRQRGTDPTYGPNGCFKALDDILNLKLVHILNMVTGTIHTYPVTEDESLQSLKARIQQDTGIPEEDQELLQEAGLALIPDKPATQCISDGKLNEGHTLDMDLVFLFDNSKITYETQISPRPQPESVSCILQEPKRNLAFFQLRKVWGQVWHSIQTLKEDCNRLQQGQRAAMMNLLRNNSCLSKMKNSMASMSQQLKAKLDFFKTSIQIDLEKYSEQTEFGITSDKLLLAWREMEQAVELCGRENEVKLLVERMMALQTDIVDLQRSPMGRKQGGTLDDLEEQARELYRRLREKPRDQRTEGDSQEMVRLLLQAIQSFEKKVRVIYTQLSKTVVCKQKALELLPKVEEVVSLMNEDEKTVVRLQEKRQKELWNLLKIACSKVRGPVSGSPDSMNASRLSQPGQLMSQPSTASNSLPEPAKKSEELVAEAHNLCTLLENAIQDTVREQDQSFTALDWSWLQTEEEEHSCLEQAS

[16] = molecular target: T7, Inhibitor of nuclear factor kappa-B kinase subunit beta (Homo sapiens); conditions: at 10 µM
[17] = molecular target: Insulin receptor (Homo sapiens) (UniProt P06213); conditions: at 1 µM
Sequence of Insulin receptor (Homo sapiens) (P06213 28-758 limits assumed): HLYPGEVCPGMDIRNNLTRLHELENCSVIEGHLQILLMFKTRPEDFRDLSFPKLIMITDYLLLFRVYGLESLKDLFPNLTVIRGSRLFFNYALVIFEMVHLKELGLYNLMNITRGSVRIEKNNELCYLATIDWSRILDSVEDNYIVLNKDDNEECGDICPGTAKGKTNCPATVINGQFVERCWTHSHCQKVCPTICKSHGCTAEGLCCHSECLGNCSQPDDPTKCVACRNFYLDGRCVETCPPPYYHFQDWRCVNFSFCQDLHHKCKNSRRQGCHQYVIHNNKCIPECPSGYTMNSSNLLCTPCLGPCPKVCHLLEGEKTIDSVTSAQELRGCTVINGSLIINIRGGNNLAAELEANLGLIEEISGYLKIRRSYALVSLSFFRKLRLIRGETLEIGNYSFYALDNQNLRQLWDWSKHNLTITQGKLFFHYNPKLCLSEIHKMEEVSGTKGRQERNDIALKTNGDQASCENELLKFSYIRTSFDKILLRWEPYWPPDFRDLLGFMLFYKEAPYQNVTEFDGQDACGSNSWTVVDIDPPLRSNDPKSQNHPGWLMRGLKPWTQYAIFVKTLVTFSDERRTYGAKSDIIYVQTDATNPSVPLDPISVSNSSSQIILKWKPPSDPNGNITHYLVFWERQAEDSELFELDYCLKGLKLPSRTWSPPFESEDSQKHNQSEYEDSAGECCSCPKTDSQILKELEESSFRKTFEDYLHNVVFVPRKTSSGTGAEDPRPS
Sequence of Insulin receptor (Homo sapiens) (P06213 763-1382 limits assumed): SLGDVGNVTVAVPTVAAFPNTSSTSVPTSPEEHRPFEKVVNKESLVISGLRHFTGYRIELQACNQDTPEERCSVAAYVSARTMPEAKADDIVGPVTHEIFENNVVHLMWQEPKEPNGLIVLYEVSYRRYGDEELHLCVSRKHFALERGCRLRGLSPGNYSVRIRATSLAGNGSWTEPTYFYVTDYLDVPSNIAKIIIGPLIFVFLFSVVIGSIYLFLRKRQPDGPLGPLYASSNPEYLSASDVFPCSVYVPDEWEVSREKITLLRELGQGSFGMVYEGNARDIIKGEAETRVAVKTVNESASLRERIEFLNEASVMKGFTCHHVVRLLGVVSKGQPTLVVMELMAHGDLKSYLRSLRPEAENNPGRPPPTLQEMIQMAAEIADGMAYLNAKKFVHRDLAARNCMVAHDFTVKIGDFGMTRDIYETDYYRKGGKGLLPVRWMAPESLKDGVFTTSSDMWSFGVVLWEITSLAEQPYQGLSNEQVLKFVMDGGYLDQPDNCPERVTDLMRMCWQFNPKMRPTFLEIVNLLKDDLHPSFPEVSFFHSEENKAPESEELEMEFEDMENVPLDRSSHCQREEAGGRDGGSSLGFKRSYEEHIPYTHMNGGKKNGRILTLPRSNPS

## O=C1NC(=O)c2c1c1c3ccccc3[nH]c1n1cncc21
[1]
  residual activity: 25%
[2]
  residual activity: 55%
[3]
  residual activity: 30%
[4]
  residual activity: 88%
[5]
  residual activity: 69%
[6]
  residual activity: 69%
[7]
  residual activity: 63%
[8]
  residual activity: 53%
[9]
  residual activity: 35%
[10]
  residual activity: 91%
[11]
  residual activity: 45%
[12]
  residual activity: 30%
[13]
  residual activity: 63%
[14]
  residual activity: 55%
[15]
  residual activity: 94%
[16]
  residual activity: 80%
[17]
  residual activity: 10%
